Source: the supplement of paper PMC11001985
Values without a mark were called inactive.

The targets below were run with C#CCNC(=O)CCSSCCC(=O)NCCc1ccc(C=O)c(C=O)c1 (assay: lysine labeling ratio R10:1 (500 µM / 50 µM probe), SILAC-ABPP in living cells; higher = lower intrinsic lysine reactivity toward the probe, active = 2 or less). Settings: HeLa; probe concentrations 500 vs 50 µM.
In short: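 The two probe levels, 50 µM and 500 µM, of an alkyne-tagged, disulfide-linked lysine probe were applied to living light and heavy SILAC HeLa cells in PBS at room temperature, and the labels were run in both forward and reverse orientation. Mixed lysates underwent biotin-azide click chemistry, trypsin digestion, neutravidin capture, DTT release and alkylation before LC-MS/MS on a TIMS-TOF Pro. R is the filtered median high-probe/low-probe MS1 peptide ratio for each lysine, summarised as the median over forward and reverse replicates. Nothing above 20 is reported; such values are set to 20.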

Chain of UniProt P17301 (P17301 whole entry): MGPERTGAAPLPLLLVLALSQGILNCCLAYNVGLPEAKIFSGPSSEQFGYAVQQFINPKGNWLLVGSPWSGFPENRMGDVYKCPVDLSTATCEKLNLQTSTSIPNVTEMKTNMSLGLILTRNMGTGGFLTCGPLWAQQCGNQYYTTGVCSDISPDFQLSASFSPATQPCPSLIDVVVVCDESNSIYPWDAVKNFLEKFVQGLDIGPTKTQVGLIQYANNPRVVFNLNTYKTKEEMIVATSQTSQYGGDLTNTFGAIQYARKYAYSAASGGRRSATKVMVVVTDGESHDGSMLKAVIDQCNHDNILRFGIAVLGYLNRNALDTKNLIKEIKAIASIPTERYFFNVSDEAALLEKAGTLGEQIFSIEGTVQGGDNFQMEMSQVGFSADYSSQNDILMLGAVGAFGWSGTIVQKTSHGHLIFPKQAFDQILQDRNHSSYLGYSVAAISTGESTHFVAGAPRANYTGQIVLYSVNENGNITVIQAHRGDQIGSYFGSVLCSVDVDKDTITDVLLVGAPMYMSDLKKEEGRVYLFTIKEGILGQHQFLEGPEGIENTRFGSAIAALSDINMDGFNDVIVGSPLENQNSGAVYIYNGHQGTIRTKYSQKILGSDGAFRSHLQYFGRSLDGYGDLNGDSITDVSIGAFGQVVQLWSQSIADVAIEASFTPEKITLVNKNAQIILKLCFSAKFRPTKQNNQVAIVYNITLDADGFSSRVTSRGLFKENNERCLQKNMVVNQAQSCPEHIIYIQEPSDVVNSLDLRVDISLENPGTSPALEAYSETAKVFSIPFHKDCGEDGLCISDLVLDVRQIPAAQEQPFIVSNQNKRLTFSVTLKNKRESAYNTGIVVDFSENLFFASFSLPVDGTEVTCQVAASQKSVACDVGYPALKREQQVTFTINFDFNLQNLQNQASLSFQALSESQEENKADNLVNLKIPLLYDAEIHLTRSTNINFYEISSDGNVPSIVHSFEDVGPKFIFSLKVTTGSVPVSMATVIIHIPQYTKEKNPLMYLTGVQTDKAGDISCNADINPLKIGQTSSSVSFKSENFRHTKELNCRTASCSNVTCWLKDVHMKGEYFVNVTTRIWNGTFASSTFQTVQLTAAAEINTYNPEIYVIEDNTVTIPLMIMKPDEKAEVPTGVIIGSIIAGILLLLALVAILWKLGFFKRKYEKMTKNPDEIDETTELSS
Chain of UniProt P54136 (P54136 whole entry): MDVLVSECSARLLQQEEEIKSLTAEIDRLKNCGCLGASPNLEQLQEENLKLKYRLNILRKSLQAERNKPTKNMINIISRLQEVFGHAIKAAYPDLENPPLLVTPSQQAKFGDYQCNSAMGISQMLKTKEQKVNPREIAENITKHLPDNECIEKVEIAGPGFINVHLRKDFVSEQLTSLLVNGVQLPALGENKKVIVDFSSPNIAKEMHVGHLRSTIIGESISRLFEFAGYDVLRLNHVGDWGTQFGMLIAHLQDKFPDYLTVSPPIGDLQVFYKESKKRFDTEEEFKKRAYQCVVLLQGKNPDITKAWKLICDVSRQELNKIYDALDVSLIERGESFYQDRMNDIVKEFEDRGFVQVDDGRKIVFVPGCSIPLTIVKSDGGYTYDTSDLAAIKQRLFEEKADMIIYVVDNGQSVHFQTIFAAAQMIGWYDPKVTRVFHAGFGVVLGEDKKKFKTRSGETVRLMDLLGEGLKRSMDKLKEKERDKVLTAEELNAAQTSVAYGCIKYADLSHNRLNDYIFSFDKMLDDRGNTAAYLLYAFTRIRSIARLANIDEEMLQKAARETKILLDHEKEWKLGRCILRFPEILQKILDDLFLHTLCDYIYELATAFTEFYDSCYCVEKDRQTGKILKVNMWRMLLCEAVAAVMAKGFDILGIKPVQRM
Chain of UniProt O75369 (O75369 whole entry): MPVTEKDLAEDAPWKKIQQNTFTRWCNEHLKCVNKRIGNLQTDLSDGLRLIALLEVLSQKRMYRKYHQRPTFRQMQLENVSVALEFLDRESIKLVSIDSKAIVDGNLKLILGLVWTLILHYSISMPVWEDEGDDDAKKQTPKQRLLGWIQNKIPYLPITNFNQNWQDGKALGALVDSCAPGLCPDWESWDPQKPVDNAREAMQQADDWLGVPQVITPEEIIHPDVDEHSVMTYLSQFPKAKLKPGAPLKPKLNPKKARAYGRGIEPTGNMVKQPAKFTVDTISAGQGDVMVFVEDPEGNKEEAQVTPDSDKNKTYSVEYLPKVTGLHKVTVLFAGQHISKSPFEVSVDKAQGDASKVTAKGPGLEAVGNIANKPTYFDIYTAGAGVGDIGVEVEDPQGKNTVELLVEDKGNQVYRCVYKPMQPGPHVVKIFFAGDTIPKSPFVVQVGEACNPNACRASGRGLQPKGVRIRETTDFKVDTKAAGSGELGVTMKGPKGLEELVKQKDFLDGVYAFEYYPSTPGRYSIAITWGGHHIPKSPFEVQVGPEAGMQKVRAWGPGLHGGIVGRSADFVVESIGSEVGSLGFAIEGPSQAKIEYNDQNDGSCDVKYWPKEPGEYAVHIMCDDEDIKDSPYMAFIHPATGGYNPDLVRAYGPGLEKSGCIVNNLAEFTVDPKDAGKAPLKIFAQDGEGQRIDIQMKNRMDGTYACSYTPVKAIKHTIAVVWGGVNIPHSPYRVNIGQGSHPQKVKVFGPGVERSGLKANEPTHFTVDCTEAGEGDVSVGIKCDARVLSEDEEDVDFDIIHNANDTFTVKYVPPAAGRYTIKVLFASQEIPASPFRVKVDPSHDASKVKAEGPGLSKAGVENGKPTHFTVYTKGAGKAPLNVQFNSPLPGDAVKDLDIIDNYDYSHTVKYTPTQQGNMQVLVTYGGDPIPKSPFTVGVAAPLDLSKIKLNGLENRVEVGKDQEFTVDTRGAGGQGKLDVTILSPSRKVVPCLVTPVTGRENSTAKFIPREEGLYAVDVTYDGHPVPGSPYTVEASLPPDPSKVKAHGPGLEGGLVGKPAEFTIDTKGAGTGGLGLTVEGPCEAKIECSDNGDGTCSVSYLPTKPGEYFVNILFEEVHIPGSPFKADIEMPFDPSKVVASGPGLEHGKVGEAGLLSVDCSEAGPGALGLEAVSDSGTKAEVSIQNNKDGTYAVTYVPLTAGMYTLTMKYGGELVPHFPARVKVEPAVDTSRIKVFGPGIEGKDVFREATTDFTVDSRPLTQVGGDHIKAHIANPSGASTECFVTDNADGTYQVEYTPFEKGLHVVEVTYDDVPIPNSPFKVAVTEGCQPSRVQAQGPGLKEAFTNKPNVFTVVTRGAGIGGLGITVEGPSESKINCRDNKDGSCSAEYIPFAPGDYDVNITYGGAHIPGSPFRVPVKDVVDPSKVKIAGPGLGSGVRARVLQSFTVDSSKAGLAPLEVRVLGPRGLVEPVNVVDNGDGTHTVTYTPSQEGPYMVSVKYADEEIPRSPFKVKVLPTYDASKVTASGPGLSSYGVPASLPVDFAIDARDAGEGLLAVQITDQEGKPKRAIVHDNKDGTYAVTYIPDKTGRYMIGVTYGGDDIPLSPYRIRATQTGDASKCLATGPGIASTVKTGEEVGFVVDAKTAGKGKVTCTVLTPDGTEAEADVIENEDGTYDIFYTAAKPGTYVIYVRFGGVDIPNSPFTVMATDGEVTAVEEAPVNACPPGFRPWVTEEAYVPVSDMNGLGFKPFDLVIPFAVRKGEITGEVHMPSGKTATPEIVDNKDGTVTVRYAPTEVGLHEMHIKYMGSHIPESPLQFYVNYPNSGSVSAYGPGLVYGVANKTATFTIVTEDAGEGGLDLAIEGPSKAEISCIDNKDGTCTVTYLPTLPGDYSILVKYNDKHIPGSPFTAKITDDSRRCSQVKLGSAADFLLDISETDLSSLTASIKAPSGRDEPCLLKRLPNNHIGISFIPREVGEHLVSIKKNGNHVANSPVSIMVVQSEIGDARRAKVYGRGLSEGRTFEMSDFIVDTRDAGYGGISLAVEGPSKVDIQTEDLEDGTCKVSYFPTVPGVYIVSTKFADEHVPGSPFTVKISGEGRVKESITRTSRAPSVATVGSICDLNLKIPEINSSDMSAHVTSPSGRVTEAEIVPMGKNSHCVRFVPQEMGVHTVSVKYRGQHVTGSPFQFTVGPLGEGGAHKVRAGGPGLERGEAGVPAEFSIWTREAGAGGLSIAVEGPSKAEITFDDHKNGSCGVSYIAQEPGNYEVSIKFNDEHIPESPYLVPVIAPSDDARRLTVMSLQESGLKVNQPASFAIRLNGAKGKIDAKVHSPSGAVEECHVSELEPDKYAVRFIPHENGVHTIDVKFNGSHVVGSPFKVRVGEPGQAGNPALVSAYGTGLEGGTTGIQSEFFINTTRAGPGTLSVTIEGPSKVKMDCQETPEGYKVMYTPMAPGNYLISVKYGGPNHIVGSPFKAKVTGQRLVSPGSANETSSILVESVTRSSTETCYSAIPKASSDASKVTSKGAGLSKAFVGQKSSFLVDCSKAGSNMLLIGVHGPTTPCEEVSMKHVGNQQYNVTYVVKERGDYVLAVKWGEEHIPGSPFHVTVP
Chain of UniProt P08727 (P08727 whole entry): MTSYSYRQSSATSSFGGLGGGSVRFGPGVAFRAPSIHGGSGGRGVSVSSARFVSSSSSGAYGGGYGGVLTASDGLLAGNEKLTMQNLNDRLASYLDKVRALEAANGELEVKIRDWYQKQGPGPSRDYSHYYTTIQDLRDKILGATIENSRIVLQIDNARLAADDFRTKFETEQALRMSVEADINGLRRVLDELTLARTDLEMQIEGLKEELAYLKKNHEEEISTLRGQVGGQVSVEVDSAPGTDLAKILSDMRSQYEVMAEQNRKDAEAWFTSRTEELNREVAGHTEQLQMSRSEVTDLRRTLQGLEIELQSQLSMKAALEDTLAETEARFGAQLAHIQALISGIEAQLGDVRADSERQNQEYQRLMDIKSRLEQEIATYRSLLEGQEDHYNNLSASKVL
Chain of UniProt Q15125 (Q15125 whole entry): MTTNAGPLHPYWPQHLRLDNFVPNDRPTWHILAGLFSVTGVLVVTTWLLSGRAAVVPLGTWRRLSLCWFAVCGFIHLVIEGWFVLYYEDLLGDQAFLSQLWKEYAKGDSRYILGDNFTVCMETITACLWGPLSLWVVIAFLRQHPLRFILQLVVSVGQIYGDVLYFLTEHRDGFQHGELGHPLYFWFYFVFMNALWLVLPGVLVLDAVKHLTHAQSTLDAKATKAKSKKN

Target | lysine labeling ratio R10:1
GAS1 (lysine site: K137) (UniProt P54826) | 3.54
MSN (lysine site: K412) (UniProt P26038) | 3.35
RARS (lysine site: K60) (UniProt P54136) | 3.02
ITGA2 (lysine site: K261) (UniProt P17301) | 1.26 (active)
ITGA2 (lysine site: K821) (UniProt P17301) | 3.08
FASN (lysine site: K436) (UniProt P49327) | 5.67
CCT2 (lysine site: K82) (UniProt P78371) | 2.91
SURF4 (lysine site: K139) (UniProt O15260) | 3.69
EZR (lysine site: K162) (UniProt P15311) | 0.7 (active)
UniProt P62987 (lysine site: K93) | 5.44
VIM (lysine site: K334) (UniProt P08670) | 5.58
LAMC1 (lysine site: K1584) (UniProt P11047) | 3.72
UniProt P08727 (lysine site: K398) | 2.38
UniProt Q00341 (lysine site: K510) | 0.655 (active)
UniProt P55285 (lysine site: K121) | 4.12
UniProt Q8WXI7 (lysine site: K13676) | 3.84
ITGAV (lysine site: K535) (UniProt P06756) | 1.58 (active)
PRDX5 (lysine site: K146) (UniProt P30044) | 1.62 (active)
UniProt P16144 (lysine site: K388) | 0.94 (active)
HNRNPM (lysine site: K698) (UniProt P52272) | 0.67 (active)

Target | lysine labeling ratio R10:1
EBP (lysine site: K106) (UniProt Q15125) | 4.19
UniProt Q6NZI2 (lysine site: K265) | 4.28
DCTN2 (lysine site: K175) (UniProt Q13561) | 2.59
AHNAK (lysine site: K326) (UniProt Q09666) | 1.7 (active)
PTGFRN (lysine site: K632) (UniProt Q9P2B2) | 11.6
FKBP4 (lysine site: K354) (UniProt Q02790) | 1.51 (active)
FAT4 (lysine site: K2215) (UniProt Q6V0I7) | 3.48
VCL (lysine site: K316) (UniProt P18206) | 1.77 (active)
GPRC5A (lysine site: K14) (UniProt Q8NFJ5) | 6.52
UniProt P61353 (lysine site: K98) | 1.21 (active)
EFNB2 (lysine site: K163) (UniProt P52799) | 1.53 (active)
UniProt P26639 (lysine site: K694) | 1.36 (active)
FLNA (lysine site: K338) (UniProt P21333) | 3.9
TMEM132A (lysine site: K820) (UniProt Q24JP5) | 2.33
UniProt P83731 (lysine site: K93) | 6.58
FN1 (lysine site: K248) (UniProt P02751) | 2.7
SLC25A1 (lysine site: K160) (UniProt P53007) | 2.79
FLNB (lysine site: K1221) (UniProt O75369) | 3.74
UniProt P21589 (lysine site: K478) | 1.17 (active)
HEG1 (lysine site: K1178) (UniProt Q9ULI3) | 4.55
